Compounds with a hit are over-represented: about 17% of the library has one in this group of screens.
HepG2 tox: HepG2 cytotoxicity, counter-screen for TGF-b inhibitors; HepG2 CAGA-GFP viability, ATP luminescence, 18 h; Potency, µM (highest dose often 46.1 µM), actives largely listed as cytotoxic; 0.76% of 410,000 active
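CellTiter-Glo luminescence gave cytotoxicity after 18 hours at 37 degrees C. The cells were HepG2 CAGA-GFP in 1% FBS DMEM, stimulated with 500 pg/mL TGF-beta after compound addition. %Activity was normalised to no-cell wells (complete cell-killing) and DMSO (no toxicity), and curves were fitted and classified.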
DT40 TDP1 no CPT: qHTS for Inhibitors of human tyrosyl-DNA phosphodiesterase 1 (TDP1): qHTS in cells in absence of CPT | DT40 Tdp1-/- hTDP1 cells, no CPT, ATP luminescence, 48 h | Potency, µM (titrated, usually from 46.2 µM), actives largely listed as inhibitors | 15% of 420,000 active | AID 686978, 2013; also: nearly all actives have a fitted effect of over 55% in size
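DT40 Tdp1-/-;hTDP1 cells, no CPT (DMSO vehicle only), 400 cells/well; compounds pin-transferred; ≥48 hr, 37 °C; CellTiter-Glo 30 min RT dark, luminescence read.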
TDP1 cell CPT: growth inhibition of DT40 Tdp1-/-;hTDP1 cells with camptothecin (screen for TDP1 inhibitors); chicken DT40 Tdp1-/-;hTDP1 cells + 20 nM CPT, ATP luminescence, 48 h; Potency, µM (series often up to 46.2 µM), usual class: inhibitors; 12% of 420,000 active; AID 686979; also: nearly all actives have a fitted effect of over 55% in size
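Cell growth measured by CellTiter-Glo luminescence after a minimum 48 h, 37 C compound exposure with 20 nM CPT in Tdp1-knockout DT40 cells stably expressing hTDP1, seeded 400/well; qHTS titration format.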
HT1080-NT tox: kills 2HG-producing HT-1080-NT fibrosarcoma cells; HT-1080-NT fibrosarcoma viability, CellTiter-Glo ATP luminescence, 48 h; Potency, µM (top dose mostly 46.1 µM), usual class: cytotoxic; 1.6% of 360,000 active;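 also: NT is the 2HG producing partner of a matched IDH1 knockdown line; nearly all actives have a fitted effect of over 55% in size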
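HT-1080-NT; 750 cells/well; 5% FBS RPMI; 48 h compound, 37 degrees C; CellTiter-Glo luminescence; curve fitting and curve-class assignment.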
HT1080 IDH1KD tx: kills HT-1080 cells with IDH1 knockdown | HT-1080 IDH1 knockdown viability, ATP luminescence, 48 h | Potency, µM (top dose mostly 46.1 µM), actives largely listed as cytotoxic | 2% of 360,000 active | AID 686971
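Luminescent ATP read-out (CellTiter-Glo, 10 min at room temperature) after 48 h compound exposure at 37 °C gave viability of IDH1-knockdown HT-1080 cells. Activity was normalised to DMSO and cell-free wells, then fitted as concentration-response curves.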
TGFb inhibitor: blocks TGF-b signaling; HepG2 CAGA-GFP TGF-b/SMAD3 reporter, GFP fluorescence, 18 h; TGF-beta stimulated, 500 pg/mL final; Potency, µM (titrated, usually from 46.1 µM), most hits filed as inhibitors; 1.2% of 410,000 active; AID 588855; also: nearly all actives have a fitted effect of over 65% in size
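First, reporter cells (HEPG2 CAGA-GFP) rested 2 h at 37 degrees C. Next, compounds were pinned in and TGF-beta added to 500 pg/mL final. After 18 h, GFP was imaged per cell and summed per well.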
Large screens that a line does not name were inactive; ! = a repeat was not active. Calls follow the shape of the dose curve; as a rule, active = well fitted curve in the direction sought with a large enough effect; inconclusive = small, poorly fitted or top-dose-only effect, or another doubt; inactive = no such curve, though single readings can be large; an effect the other way counts as inactive or inconclusive.

COc1ccccc1N1CCN(C2CC(=O)N(c3ccc(Cl)cc3)C2=O)CC1 (stereo unspecified)	TGFb inhibitor inconclusive
O=C(O)CSc1nc2ccc(NC(=O)COc3ccc(Cl)cc3)cc2s1	none (no result: HT1080-NT tox, HT1080 IDH1KD tx)
COc1cccc(CNC(=O)c2ccc3c(c2)nc2n3CCC(C)C2)c1 (stereo unspecified)	none (no result: HT1080-NT tox, HT1080 IDH1KD tx)
COc1ccc(NC(C)C(=O)N/N=C/c2ccccc2OCc2ccc(Br)cc2)cc1 (stereo unspecified)	DT40 TDP1 no CPT 22.4µM, TDP1 cell CPT inconclusive
C=CCN1CCN(C(c2ccccc2)c2nnnn2CCC(C)C)CC1 (stereo unspecified)	DT40 TDP1 no CPT 6.5µM, TDP1 cell CPT 6.5µM, HT1080 IDH1KD tx inconclusive
CCOC(=O)c1c(-c2ccc(C)cc2)csc1NC(=O)c1cc(=O)c2cc(C)c(C)cc2o1	none (no result: HT1080-NT tox, HT1080 IDH1KD tx)
CC(C)C(NC(=O)C1CC(=O)N(Cc2ccccc2)C1)c1nc2ccccc2[nH]1 (stereo unspecified)	none
COC(=O)c1ccc(NC(=O)c2snnc2-c2ccccc2)cc1	DT40 TDP1 no CPT inconclusive, TDP1 cell CPT inconclusive
Nc1cc2c(cc1N)-c1ccccc1C2	DT40 TDP1 no CPT 16µM, TDP1 cell CPT inconclusive
CCCCN(C)C(=O)C1CCCN(c2ncnc3onc(-c4ccc(F)cc4)c23)C1 (stereo unspecified)	DT40 TDP1 no CPT 23.1µM, TDP1 cell CPT 14.6µM (no result: HT1080-NT tox, HT1080 IDH1KD tx)
CCc1nc2ccc(C(=O)Nc3cc(-c4ccccc4)ccc3OC)cn2c1N(C)C(=O)c1cccc(OC)c1	DT40 TDP1 no CPT 18µM, TDP1 cell CPT inconclusive
CCOC(=O)Cc1cc(-c2ccc(O)cc2)nc2ccc3ccccc3c12	DT40 TDP1 no CPT inconclusive, TDP1 cell CPT inconclusive, HT1080-NT tox inconclusive, HT1080 IDH1KD tx inconclusive, TGFb inhibitor inconclusive
CN(C)CCNC(=O)Cn1c(=O)c2cccn2c2ccc(F)cc21	DT40 TDP1 no CPT 16µM!, TDP1 cell CPT 23µM!
COc1cccc(Nc2ncc3nc(-c4ccc(F)cc4)c(=O)n(C[C@H]4CCCO4)c3n2)c1	none (no result: HepG2 tox, HT1080-NT tox, HT1080 IDH1KD tx, TGFb inhibitor)
O=C(NCc1ccco1)C1CC(c2c(Cl)cccc2Cl)=NO1 (stereo unspecified)	DT40 TDP1 no CPT 16µM, TDP1 cell CPT inconclusive, TGFb inhibitor inconclusive
C=CCn1c(NS(=O)(=O)c2ccccc2)c(S(=O)(=O)c2ccc(C)cc2)c2nc3ccccc3nc21	DT40 TDP1 no CPT inconclusive, TDP1 cell CPT inconclusive, TGFb inhibitor inconclusive
CCCS(=O)(=O)N1CCCC(C(=O)N2CCCCC2)C1 (stereo unspecified)	none
CCOc1cccc(=O)c2c(C)n(C)c(C)c12	DT40 TDP1 no CPT inconclusive
C=CCn1c(SCc2ccc(Cl)cc2)nc2c1c(=O)[nH]c(=O)n2C	DT40 TDP1 no CPT 21µM, TDP1 cell CPT inconclusive
CC1CCN(S(=O)(=O)c2ccc3nc(NCc4ccc(N(C)C)cc4)ccc3c2)CC1	DT40 TDP1 no CPT 12µM, TDP1 cell CPT 23µM, TGFb inhibitor inconclusive (no result: HT1080-NT tox, HT1080 IDH1KD tx)
CC(=O)N1c2ccc(S(=O)(=O)NCCC(=O)Nc3ccc(F)cc3)cc2CC1C (stereo unspecified)	DT40 TDP1 no CPT inconclusive, TDP1 cell CPT inconclusive
O=C(NCc1cccc(Br)c1)C1CC(c2cc(C(F)(F)F)cc(C(F)(F)F)c2)=NO1 (stereo unspecified)	none
COc1ccc(C(=O)NCC(c2cccnc2)N2CCN(c3ccccc3F)CC2)cc1OC (stereo unspecified)	DT40 TDP1 no CPT inconclusive, TDP1 cell CPT inconclusive (no result: HT1080-NT tox, HT1080 IDH1KD tx)
COc1ccc(NC(=O)c2c(NC(=O)Cc3ccccc3)sc3c2CCCC3)cc1	none (no result: HT1080-NT tox, HT1080 IDH1KD tx)
CCCN(CC(=O)Nc1ccccc1C)C(=O)/C=C/c1ccc(S(=O)(=O)N2CCCCCC2)cc1	DT40 TDP1 no CPT 20.6µM, TDP1 cell CPT inconclusive
CN(C)c1ccc2c(c1)Sc1cc(N(C)C)ccc1N2C(=O)c1ccccc1	DT40 TDP1 no CPT 21µM, TDP1 cell CPT inconclusive
O=C(Nc1ccc(F)cc1F)c1c2c(nc3ccccc13)C(=O)N(C1CCCCC1)C2	DT40 TDP1 no CPT inconclusive, TDP1 cell CPT inconclusive (no result: HT1080-NT tox, HT1080 IDH1KD tx)
COc1ccc(OC)c(S(=O)(=O)NC(=O)C2(C)CCN2C(=O)CC2CCCC2)c1 (stereo unspecified)	none
Cc1ccccc1NC1=C/C(=N\S(=O)(=O)c2ccc(C(=O)O)cc2)c2ccccc2C1=O	HepG2 tox 18µM, DT40 TDP1 no CPT 18µM, TDP1 cell CPT 16µM, HT1080-NT tox 23µM, HT1080 IDH1KD tx 23µM, TGFb inhibitor inconclusive

High-throughput results as filed in PubChem BioAssay.
